According to the supplement of paper PMC3334620:
The full ranking holds about 33,000 sequences; the median of “E-score (-0.5 to 0.5)” is about -0.016, and the highest 2% start at about 0.3. What follows is part of a selection rich in the highest values, with near analogues and random picks from the rest.

target: T1, Yer184c (UniProt P39961); experiment: PBM E-score (8-mer binding enrichment) (E-score (-0.5 to 0.5)); higher = stronger / more preferred TF binding; details: protein concentration: 100 nM; construct: GST-full length
T1 sequence: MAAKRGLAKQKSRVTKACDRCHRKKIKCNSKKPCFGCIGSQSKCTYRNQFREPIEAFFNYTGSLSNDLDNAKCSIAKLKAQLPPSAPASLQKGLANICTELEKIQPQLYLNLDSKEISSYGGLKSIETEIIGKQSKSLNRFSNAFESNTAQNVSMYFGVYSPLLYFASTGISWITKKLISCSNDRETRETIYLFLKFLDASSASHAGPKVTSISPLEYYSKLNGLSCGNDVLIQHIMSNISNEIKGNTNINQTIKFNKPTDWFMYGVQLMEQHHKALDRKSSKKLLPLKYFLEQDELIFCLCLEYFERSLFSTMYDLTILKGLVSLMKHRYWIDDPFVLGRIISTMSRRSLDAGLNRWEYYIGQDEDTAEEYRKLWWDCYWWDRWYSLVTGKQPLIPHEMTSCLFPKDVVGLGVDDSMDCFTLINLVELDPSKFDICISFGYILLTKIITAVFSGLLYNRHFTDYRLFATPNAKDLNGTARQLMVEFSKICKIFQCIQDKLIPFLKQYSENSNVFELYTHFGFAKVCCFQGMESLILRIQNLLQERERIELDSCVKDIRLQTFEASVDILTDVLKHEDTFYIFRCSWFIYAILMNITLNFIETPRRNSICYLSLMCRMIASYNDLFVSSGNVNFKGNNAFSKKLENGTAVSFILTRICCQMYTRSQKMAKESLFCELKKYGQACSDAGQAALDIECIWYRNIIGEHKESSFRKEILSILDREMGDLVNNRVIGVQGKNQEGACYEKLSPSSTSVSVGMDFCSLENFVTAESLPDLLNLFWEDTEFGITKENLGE
Summary of the method: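 Universal all-10-mer Agilent arrays, fresh or stripped once, were converted to double-stranded form by primer extension. GST-tagged yeast transcription factors from PURExpress in vitro transcription/translation, full-length or DNA-binding domain only, were applied at about 100-200 nM and detected with fluorescent anti-GST. After masliner normalisation, the Universal PBM Analysis Suite scored each ungapped eight-base word together with its reverse complement by E-score.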

Row | Sequence | PBM E-score
1 | ACCTACAC | -0.309
2 | AGAGTTTC | -0.0656
3 | CGCAGTGC | -0.204
4 | GACCGAAC | 0.33
5 | GAAACGGA | 0.294
6 | CAACCGCC | -0.042
7 | GGGACCGA | 0.158
8 | CGCGGGGA | 0.125
9 | GAATCGGC | 0.254
10 | CAGAGGGG | -0.286
11 | AATCTTAG | 0.124
12 | CCCGGCCC | 0.161
13 | AATTCGGC | 0.24
14 | AGTTCCAC | -0.00257
15 | CCGGAATA | 0.339
16 | AGGTATTG | -0.0873
17 | CAATTTGC | -0.0817
18 | CGCGGCGC | 0.259
19 | ACTTGCCA | -0.078
20 | AGTATATC | 0.155
21 | CGTCCGGC | 0.296
22 | ACAGGGGA | -0.249

Row | Sequence | PBM E-score
23 | TCGTGTCA | -0.0881
24 | TATGCCGA | 0.28
25 | CGGCCGCC | 0.209
26 | CGATGCAA | -0.00579
27 | CGGGCCGA | 0.308
28 | CTTGTCTC | 0.0611
29 | AGTTACGA | 0.107
30 | CGTCGGAA | 0.24
31 | ATTCCCGG | 0.384
32 | AAATATAT | 0.305
33 | AAGGTGTA | -0.105
34 | GAATTATA | 0.193
35 | AGGAACCG | 0.179
36 | CGGACCAA | 0.343
37 | GCCTGCTA | -0.0406
38 | CATGCCGA | 0.336
39 | CAGCCTCG | -0.0314
40 | ATTCTCGA | 0.0246
41 | ATCCGTAC | 0.195
42 | CGGAATTC | 0.277
43 | TTGGAAAA | 0.134
44 | CAACCGAA | 0.258
